Measurements taken from the supplement of paper PMC10849652.
About 7,900 targets were measured; listed, in parts, are those with a hit and a random draw of the rest. About 0.6% of all pairs of compound and target were hits.

compound: COc1cc2nc(-c3cc(F)ccc3O)nc(N[C@@H]3CNC[C@H]3C(C)(C)O)c2cc1OC; assay: log2 fold change, soluble protein after heating vs DMSO (PISA); higher = thermal stabilisation; K562 cells, 10 uM, 30 min; active = over 0.2 and 3.5 SD of the protein, either way, in both replicates (recomputed)
Procedure, shortened: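 K562 cells at 2×10^6 cells/mL were given 10 μM compound for 30 min. Aliquots then went through 3 min of heating across 48°C-58°C, were pooled, and were extracted in PBS with 0.5% NP-40 at 4°C, and the supernatant after 21,000xg for 90 min was quantified by TMTpro 16plex LC-MS/MS with channel sums equalised. Thermal stability relative to control samples, from duplicates, is given as log2 fold change.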

Sequence of UniProt Q9BTU6 (Q9BTU6 whole entry, looked up): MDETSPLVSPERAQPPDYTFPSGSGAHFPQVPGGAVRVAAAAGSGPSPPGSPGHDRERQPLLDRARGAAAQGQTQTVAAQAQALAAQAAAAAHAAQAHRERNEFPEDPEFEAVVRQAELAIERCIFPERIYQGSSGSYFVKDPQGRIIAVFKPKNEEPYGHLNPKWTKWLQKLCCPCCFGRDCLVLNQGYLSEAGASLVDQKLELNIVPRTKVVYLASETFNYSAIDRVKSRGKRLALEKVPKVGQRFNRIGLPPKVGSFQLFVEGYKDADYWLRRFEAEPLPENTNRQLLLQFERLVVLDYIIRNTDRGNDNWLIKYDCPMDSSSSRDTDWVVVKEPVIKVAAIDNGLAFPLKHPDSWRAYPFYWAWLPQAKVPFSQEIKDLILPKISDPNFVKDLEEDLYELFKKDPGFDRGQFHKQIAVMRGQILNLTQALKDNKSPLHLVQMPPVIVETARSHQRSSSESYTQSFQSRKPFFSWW
Sequence of UniProt Q9Y2Y1 (Q9Y2Y1 whole entry, looked up): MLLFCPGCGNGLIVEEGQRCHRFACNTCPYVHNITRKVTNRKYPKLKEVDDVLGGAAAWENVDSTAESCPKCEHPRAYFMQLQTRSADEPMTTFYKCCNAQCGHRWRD
Sequence of UniProt Q13200 (Q13200 whole entry, looked up): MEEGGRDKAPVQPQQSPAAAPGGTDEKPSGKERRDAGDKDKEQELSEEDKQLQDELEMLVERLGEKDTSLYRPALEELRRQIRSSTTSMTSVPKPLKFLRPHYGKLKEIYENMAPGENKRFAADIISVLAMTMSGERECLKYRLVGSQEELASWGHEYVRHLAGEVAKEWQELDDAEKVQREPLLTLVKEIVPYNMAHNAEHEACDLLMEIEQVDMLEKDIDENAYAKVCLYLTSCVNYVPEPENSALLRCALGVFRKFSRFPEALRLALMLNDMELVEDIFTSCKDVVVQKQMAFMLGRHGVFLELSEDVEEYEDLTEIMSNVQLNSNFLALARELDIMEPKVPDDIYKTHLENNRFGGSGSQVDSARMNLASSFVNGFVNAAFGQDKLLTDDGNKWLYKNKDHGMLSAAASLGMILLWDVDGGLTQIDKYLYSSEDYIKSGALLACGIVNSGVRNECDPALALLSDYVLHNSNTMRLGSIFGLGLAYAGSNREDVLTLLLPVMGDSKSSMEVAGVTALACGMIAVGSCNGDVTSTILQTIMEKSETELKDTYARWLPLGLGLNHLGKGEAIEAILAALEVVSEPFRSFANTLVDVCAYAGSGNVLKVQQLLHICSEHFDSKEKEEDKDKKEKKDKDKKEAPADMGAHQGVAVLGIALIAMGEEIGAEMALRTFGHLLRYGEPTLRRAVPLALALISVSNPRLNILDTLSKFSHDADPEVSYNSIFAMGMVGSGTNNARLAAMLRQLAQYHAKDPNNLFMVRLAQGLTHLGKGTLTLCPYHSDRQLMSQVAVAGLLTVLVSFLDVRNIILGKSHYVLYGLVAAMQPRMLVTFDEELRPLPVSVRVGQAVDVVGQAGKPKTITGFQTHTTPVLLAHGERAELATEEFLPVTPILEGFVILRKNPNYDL
Sequence of UniProt Q5JRX3 (Q5JRX3 whole entry, looked up): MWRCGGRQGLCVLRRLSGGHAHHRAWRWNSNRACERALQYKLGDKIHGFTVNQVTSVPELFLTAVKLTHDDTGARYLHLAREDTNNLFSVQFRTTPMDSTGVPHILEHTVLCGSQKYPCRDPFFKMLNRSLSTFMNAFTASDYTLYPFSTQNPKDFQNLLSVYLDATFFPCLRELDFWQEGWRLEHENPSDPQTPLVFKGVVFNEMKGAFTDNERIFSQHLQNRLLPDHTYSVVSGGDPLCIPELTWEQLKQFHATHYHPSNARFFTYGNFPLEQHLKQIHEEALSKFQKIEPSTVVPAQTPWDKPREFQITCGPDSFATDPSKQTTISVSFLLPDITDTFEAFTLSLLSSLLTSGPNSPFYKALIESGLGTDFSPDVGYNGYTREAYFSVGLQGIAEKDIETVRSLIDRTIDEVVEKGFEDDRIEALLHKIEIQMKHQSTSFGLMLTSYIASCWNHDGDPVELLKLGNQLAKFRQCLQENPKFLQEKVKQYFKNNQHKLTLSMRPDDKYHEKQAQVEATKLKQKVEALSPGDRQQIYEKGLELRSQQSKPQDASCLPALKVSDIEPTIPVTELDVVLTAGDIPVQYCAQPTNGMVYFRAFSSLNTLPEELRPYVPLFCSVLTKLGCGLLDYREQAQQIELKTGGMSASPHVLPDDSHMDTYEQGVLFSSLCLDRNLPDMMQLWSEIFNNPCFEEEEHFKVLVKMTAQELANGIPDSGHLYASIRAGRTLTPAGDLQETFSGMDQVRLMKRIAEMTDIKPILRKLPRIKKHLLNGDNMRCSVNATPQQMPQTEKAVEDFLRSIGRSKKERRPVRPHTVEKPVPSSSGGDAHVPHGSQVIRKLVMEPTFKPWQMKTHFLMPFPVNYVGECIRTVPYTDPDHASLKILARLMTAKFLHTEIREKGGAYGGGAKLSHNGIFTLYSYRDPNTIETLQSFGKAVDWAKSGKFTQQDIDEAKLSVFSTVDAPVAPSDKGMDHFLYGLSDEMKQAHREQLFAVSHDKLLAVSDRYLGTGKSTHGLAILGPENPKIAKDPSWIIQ
Sequence of UniProt Q8N4L2 (Q8N4L2 whole entry, looked up): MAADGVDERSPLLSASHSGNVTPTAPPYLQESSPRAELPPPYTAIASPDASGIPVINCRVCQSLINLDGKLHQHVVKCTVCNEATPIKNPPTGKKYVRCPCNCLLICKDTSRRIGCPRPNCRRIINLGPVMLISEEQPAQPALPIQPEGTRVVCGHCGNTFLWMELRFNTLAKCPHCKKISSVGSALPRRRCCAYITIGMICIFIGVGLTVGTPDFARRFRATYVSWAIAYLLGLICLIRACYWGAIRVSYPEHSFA
Sequence of UniProt Q96KB5 (Q96KB5 whole entry, looked up): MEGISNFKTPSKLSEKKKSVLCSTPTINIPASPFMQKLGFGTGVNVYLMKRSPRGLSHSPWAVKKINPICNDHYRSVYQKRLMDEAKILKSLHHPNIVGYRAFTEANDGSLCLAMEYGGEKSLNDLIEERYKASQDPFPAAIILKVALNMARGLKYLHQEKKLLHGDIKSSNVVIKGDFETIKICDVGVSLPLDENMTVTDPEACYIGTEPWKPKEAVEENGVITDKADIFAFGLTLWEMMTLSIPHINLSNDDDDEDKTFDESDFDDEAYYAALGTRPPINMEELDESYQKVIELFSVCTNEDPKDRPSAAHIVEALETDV
Sequence of UniProt Q9NP80 (Q9NP80 whole entry, looked up): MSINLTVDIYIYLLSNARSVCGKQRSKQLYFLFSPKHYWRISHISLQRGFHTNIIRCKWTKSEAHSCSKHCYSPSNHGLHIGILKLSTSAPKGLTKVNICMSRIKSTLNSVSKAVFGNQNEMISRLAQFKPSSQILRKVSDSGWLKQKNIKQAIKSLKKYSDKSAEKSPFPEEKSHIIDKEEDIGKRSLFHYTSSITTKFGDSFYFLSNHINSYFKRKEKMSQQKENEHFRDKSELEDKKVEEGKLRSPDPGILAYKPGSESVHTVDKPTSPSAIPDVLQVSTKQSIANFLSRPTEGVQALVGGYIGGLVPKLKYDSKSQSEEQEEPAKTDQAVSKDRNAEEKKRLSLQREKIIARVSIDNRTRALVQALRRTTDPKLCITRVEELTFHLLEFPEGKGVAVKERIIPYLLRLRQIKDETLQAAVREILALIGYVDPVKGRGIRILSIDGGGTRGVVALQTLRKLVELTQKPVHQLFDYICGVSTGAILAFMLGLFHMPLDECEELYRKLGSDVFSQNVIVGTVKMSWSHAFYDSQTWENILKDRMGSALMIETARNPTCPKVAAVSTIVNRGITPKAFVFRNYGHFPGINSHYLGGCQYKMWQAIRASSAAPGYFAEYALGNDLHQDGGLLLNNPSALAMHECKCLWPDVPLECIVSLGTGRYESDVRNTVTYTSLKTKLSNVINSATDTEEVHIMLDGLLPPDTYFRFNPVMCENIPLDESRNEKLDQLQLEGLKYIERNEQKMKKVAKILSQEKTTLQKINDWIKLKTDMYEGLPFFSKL
Sequence of UniProt Q9UKL6 (Q9UKL6 whole entry, looked up): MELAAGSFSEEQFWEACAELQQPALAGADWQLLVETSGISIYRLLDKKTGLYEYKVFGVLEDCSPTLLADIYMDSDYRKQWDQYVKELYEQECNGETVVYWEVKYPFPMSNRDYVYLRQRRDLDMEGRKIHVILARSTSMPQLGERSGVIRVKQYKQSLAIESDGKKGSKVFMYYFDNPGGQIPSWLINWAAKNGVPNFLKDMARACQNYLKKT
Sequence of UniProt Q96AD5 (Q96AD5 whole entry, looked up): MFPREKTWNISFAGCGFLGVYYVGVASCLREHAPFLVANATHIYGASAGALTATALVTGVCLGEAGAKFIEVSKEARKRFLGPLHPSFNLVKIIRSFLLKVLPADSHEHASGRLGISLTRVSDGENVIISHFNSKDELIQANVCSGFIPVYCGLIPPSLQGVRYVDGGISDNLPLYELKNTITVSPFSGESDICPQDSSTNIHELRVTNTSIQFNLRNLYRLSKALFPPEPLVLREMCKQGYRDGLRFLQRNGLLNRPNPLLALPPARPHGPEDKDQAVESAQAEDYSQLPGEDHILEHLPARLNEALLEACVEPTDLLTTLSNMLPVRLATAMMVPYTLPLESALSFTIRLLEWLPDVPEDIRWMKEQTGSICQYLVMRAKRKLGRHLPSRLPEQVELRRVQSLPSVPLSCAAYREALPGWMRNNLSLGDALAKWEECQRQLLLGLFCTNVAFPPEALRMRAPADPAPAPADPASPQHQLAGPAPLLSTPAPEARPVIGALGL
Sequence of UniProt P53609 (P53609 whole entry, looked up): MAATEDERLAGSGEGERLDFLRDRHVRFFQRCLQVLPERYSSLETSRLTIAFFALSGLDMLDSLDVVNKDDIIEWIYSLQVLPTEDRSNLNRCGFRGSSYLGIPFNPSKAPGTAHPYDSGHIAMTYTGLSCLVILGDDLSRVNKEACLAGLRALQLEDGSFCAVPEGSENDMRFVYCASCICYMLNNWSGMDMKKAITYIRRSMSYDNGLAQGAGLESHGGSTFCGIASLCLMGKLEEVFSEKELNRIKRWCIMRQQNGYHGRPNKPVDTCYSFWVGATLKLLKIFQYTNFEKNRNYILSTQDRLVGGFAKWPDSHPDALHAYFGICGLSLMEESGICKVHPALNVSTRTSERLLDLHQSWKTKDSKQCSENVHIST

log2 fold change, inactive:
PPP6R1 (UniProt Q9UPN7) -0.055
PELP1 (UniProt Q8IZL8) -0.033
PCGF2 (UniProt P35227) 0.11
PTPN23 (UniProt Q9H3S7) 0.044
PBK (UniProt Q96KB5) 0.014
POTEI (UniProt P0CG38) -0.003
PDE4DIP isoform 4 (UniProt Q5VU43) 0.024
PSMD2 (UniProt Q13200) -0.071
PPT2 isoform 3 (UniProt Q9UMR5) -0.029
PLA2G15 (UniProt Q8NCC3) 0.03
PRPF38B (UniProt Q5VTL8) 0.083
PELO (UniProt Q9BRX2) 0.053
PIGT (UniProt Q969N2) 0.046
PRKCQ (UniProt Q04759) -0.206
PDCD6IP (UniProt Q8WUM4) 0.022
PRIM2 (UniProt P49643) 0.063
POLR2B (UniProt P30876) 0.214
PIP4P2 (UniProt Q8N4L2) 0.007
PTMA (UniProt P06454) -0.049
POLD3 (UniProt Q15054) -0.05
PSMC3 (UniProt P17980) -0.015
POLR3K (UniProt Q9Y2Y1) 0.01
PPP2R5C isoform 4 (UniProt Q13362) 0.155
PCYT1A (UniProt P49585) -0.05
PEF1 (UniProt Q9UBV8) -0.089
PITRM1 isoform 2 (UniProt Q5JRX3) -0.026
PURA (UniProt Q00577) -0.052
PPIL1 (UniProt Q9Y3C6) 0.12
PIKFYVE (UniProt Q9Y2I7) -0.037
PNPLA8 (UniProt Q9NP80) -0.125
PNPLA2 (UniProt Q96AD5) -0.077
PGGT1B (UniProt P53609) -0.031
PI4K2A (UniProt Q9BTU6) -0.015
PRPF40A (UniProt O75400) -0.091
POLD1 (UniProt P28340) -0.006

log2 fold change, active:
PLIN2 (UniProt Q99541) -0.891
PCTP (UniProt Q9UKL6) -0.239
